# High-throughput results from PubChem.
# The list is not random: actives were taken first. Their share in the collection is about 3%.
# Arbovirus anti = blocks arbovirus infection; AID 1251; inhibition, % at 10 µM; arbovirus infection cell-based antiviral screen; 200,000 compounds, 0.37% hits; in the data active means inhibition above about 30%
# 14-3-3 Bad inh = disrupts binding of bovine 14-3-3 zeta to phospho-Bad peptide; P63103; 220,000 compounds, 0.71% hits; inhibition, % at 21.7 µM; TR-FRET 14-3-3zeta/Dy647-pBad peptide displacement, 1 h;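 active means inhibition above about 70%, limit read from the data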
# Target sequence (P63103 whole entry, looked up): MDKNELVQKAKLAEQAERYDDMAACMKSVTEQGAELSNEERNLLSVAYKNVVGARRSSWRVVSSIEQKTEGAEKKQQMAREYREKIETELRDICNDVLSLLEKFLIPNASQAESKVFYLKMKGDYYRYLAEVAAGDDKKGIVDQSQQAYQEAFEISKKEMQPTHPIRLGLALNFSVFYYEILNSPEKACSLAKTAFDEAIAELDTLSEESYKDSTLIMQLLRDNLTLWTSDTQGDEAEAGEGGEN
# Mcl1 Bid PPI = Mcl-1/Bid interaction inhibition; Q07820; TR-FRET Mcl-1/Bid-Dy647 peptide binding, 1536-well; inhibition, % at 21.7 µM; 220,000 compounds, 0.97% hits;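 active means compounds that cut the binding signal by more than half at the single screening dose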;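 further: His-tagged Mcl-1 with europium anti-His antibody binding Bid BH3 peptide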
# Target sequence (Q07820 whole entry, looked up): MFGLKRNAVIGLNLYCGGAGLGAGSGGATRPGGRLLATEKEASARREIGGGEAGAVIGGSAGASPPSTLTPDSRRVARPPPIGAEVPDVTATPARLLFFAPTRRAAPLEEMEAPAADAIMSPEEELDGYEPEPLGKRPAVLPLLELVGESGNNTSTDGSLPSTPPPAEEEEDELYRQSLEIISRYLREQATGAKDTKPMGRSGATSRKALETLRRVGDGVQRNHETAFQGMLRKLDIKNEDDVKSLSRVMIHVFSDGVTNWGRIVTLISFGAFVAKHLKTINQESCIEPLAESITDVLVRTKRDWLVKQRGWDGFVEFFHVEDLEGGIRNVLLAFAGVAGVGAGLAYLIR
# Mcl-1 Bim block = inhibitors of Bim-Mcl-1 interaction, human | Q07820 | AID 1009 | inhibition, % at 10 µM | 190,000 compounds, 0.1% hits | Bead-based flow cytometry, Bim peptide-Mcl-1 binding; in the data active means inhibition above about 40%
# Mcl1-Noxa inh = disrupts binding of human Mcl-1 to Noxa peptide | Q07820 | TR-FRET Mcl-1/Noxa peptide binding, 2 h | inhibition, % at 21.7 µM | 220,000 compounds, 1.5% hits;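 active means compounds that cut the protein-peptide binding signal by more than 50% relative to plate controls in a single-dose test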;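 further: His-tagged Mcl-1 with rhodamine Noxa BH3 peptide and terbium anti-His antibody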
# Numbers stand for hits; . = inactive; / = not tested or not shown; [ ] = dose if it differs, or a comment.
SMILES,Arbovirus anti,14-3-3 Bad inh,Mcl1 Bid PPI,Mcl-1 Bim block,Mcl1-Noxa inh
CC(C)CC1=NN2C(=N)/C(=C\c3coc4ccccc4c3=O)C(=O)N=C2S1,40.9,.,.,.,.
CC(C)CCN(C(=O)Cc1ccc(Cl)c(Cl)c1)c1c(N)n(Cc2ccccc2)c(=O)[nH]c1=O,.,.,.,.,.
COc1ccc(CCNc2ncnc3c2oc2ccccc23)cc1OC,.,84.7,.,.,.
CCC1=NN(C(=O)COc2ccccc2)C(O)(c2ccc(Br)cc2)C1 (centres undefined),.,.,.,.,.
NCCCC[C@H]1CNC(=O)C(=O)N1CCc1cccc(F)c1,/,.,.,/,.
COc1ccc(/C=N/n2c(=O)[nH]c3c([nH]c4ccc(Br)cc43)c2=O)cc1CN1CCOCC1,.,.,.,.,54
CS(=O)(=O)C1=NSC2=NC(=O)/C(=C\c3cccn3-c3ccccc3Cl)C(=N)N21,50.9,.,.,.,88.9
Cc1cc(C)cc(N(C(=O)CCC(=O)Nc2ccccn2)C(C(=O)NC(C)C)c2ccc(O)cc2)c1 (centres undefined),.,.,.,.,.
CCCCC(=O)Nc1sc(C(=O)N(CC)CC)c(C)c1C(=O)OC,.,.,.,.,.
CC(C)N1C(=O)/C(=C\c2nc3ccccc3c(=O)[nH]2)c2ccccc21,.,.,70,.,55
O=C(Nc1sc2c(c1C(=O)O)CCC2)c1ccccc1,.,83.2,72.1,.,.
CSc1nc2ccc(NS(=O)(=O)c3c(Cl)cccc3Cl)cc2s1,.,.,.,.,.
Cc1ccc(NCc2ccccc2O)cc1,.,/,.,.,.
COc1ccc2[nH]c3c(=O)n(CCCCC(=O)NCCN4CCCC4)c(=S)[nH]c3c2c1,.,.,.,.,.
O=C(NC1=C(NC2CCS(=O)(=O)C2)C(=O)c2ccccc2C1=O)c1ccccc1 (centres undefined),.,.,.,.,70
COc1cc(NC(=O)c2cccnc2)ccc1-c1cc2ccccc2oc1=O,.,.,.,.,51
COc1ccc(-c2cc(C(=O)NCC3CCCO3)c3ccccc3n2)cc1 (centres undefined),.,.,.,.,.
CCC1=NN2C(=N)/C(=C\c3ccc(OCc4cc(=O)n5nc(CC)sc5n4)c(OC)c3)C(=O)N=C2S1,.,.,.,.,93.8
Cc1ccc(C(=O)N/C(=C\c2ccc(C(C)C)cc2)C(=O)NCCCN2CCOCC2)cc1,.,.,.,.,51
O=c1c(Cl)c(N2CCN(c3ccc(F)cc3)CC2)cnn1C12CC3CC(CC(C3)C1)C2,37.0,.,.,.,.
C#CCOCCOCCOCCNc1nc(N2CCN(C(=O)C([C@@H](C)CC)n3cc(C(N)CC(C)C)nn3)CC2)nc(N2CCN(C(=O)[C@H](CCC(=O)O)n3cc(C(N)CC(C)C)nn3)CC2)n1 (some centres undefined),.,.,.,.,.
Cc1nc(-c2ccccc2)sc1C1(C)CC(c2ccc(OC(F)(F)F)cc2)=NO1 (centres undefined),/,.,.,/,.
CS(=O)(=O)c1sc2nc(-c3cccs3)cc(-c3ccccc3)c2c1N,.,.,.,.,.
Cc1ccc(NC(=O)CN2CCc3ccccc3C2)cc1F,/,.,97.5,/,.
N#Cc1ccc(CSc2nnc(NC(=O)c3ccc4ncsc4c3)s2)cc1,.,86.1,.,.,.
SMILES,Arbovirus anti,14-3-3 Bad inh,Mcl1 Bid PPI,Mcl-1 Bim block,Mcl1-Noxa inh
CCC(=O)NC(c1ccc(OC)cc1)c1c(O)ccc2ccccc12 (centres undefined),.,.,.,.,.
CC(=O)Nc1ccc(S(=O)(=O)Nc2ccc3c(c2)C(=O)OC3)cc1,.,.,.,.,.
COc1cc(NC(=O)c2noc3c2CCC3)c(OC)cc1Cl,.,.,.,.,63
CC1(C)CC2CC(C)(CN2Cc2c(O)ccc3ccccc23)C1 (centres undefined),.,.,.,.,.
CC(=O)N(c1cccc(Br)c1)c1nc(C)cc(C)c1C#N,/,.,.,/,.
O=C(Nc1scc(-c2ccc(F)cc2)c1C(=O)O)c1ccco1,35,.,.,.,.
NC(=O)c1cccn1-c1ncc(C(F)(F)F)cc1Cl,.,.,83,.,.
O=C(CSc1ccccc1F)NC(=O)NCc1ccco1,.,.,.,.,52
O=C(Nc1cccc(S(=O)(=O)NC2=NCCCCC2)c1)c1cc(-c2ccco2)nc2ccccc12,/,.,.,/,97
O=C(Nc1ccc2oc(-c3cccnc3)nc2c1)c1ccc([N+](=O)[O-])o1,.,.,61.0,.,67.2
O=C(CSc1nc2ccccc2s1)NC(=O)NCc1ccco1,.,.,.,.,54
COc1ccc(NC(=O)CSc2nc(NS(=O)(=O)c3ccccc3)cc(=O)[nH]2)cc1,.,75,.,.,.
O=C(CCN1CCN(CCO)CC1)Nc1ccc(OCc2ccccc2)cc1,.,.,55,.,.
CCc1cccc(C)c1NC(=S)NCC1CCN(c2ccc(OC)cc2)C1 (centres undefined),.,.,.,.,.
COc1cnn(-c2ccccc2)c(=O)c1SCc1ccc(Cl)cc1Cl,.,.,.,.,85.2
CC(C)c1nnc(NC(=O)Cc2cccs2)s1,.,.,.,.,.
Cc1ccc(C(=O)N/C(=C\c2ccc(Cl)cc2)C(=O)NCCCN2CCOCC2)cc1,.,.,.,.,.
O=c1c(Cl)c(N2CCN(c3ccccc3)CC2)cnn1C12CC3CC(CC(C3)C1)C2,.,.,.,.,.
COc1ccccc1C(=O)NC(=S)NNC(=O)c1sc2ccccc2c1Cl,.,.,73.4,.,.
Cc1ccc2nc(Cl)c(/C=N/NC(=O)[C@H]3C[C@@H]3c3ccccc3)cc2c1,.,.,.,.,.
CC(C)n1c(O)c(/C=C2\C=NN=C2c2ccccc2)sc1=S,/,.,.,/,66
COc1ccc(CCNc2ncnc3sccc23)cc1OC,.,.,.,.,.
Cc1ccc(N=Nc2c(N)[nH]n3c(=O)cc(-c4ccccc4)nc23)cc1,.,.,76.5,.,81.1
N#C/C(=C/c1ccccc1)c1nn(CCO)c(N)c1C#N,.,.,.,.,.
O=C(O)c1ccc(N/N=C/c2cc3cc4c(cc3nc2Cl)OCCO4)cc1,/,.,.,/,.
SMILES,Arbovirus anti,14-3-3 Bad inh,Mcl1 Bid PPI,Mcl-1 Bim block,Mcl1-Noxa inh
COc1cccc(OC)c1C(=O)Nc1ccccc1C(=O)N1CCOCC1,.,.,83.9,.,.
CCCn1c(SCC(=O)NCc2ccccc2Cl)n[nH]c1=O,.,.,.,.,.
COc1ccc2cc(C(=O)NCc3ccco3)c(=O)oc2c1,.,/,.,.,.
COc1ccccc1Nc1nc(-c2sc(NC(=O)c3ccc([N+](=O)[O-])cc3)nc2C)cs1,.,.,.,.,86.1
O=C(C1CCCN(Cc2cccnc2)C1)N1CCCCC1 (centres undefined),.,.,52.3,.,.
COc1ccccc1C1C2=C(N=c3s/c(=C/c4cccc(OCC(=O)O)c4)c(=O)n31)c1ccccc1CC2 (centres undefined),41.3,.,81.9,.,107.0
Cc1ccc(CSc2nnc(NC(=O)C3COc4ccccc4O3)s2)cc1 (centres undefined),55.5,.,.,.,.
S=C(NN=C(C1CC1)C1CC1)Nc1ccccc1,.,.,.,.,.
